Assay outcomes as filed in PubChem BioAssay.
This excerpt belongs to a sample that is enriched for hits.
14-3-3g Raf = 14-3-3 gamma protein interaction modulation; P61981; FP, 14-3-3gamma / TMR-pS259-Raf peptide binding; inhibition, % at 40 µM; hit rate 0.19% among 160,000; in the data active means inhibition above about 30%;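 further: 0% = protein plus tracer without compound and 100% = blank with tracer alone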
Target sequence (P61981 whole entry, looked up): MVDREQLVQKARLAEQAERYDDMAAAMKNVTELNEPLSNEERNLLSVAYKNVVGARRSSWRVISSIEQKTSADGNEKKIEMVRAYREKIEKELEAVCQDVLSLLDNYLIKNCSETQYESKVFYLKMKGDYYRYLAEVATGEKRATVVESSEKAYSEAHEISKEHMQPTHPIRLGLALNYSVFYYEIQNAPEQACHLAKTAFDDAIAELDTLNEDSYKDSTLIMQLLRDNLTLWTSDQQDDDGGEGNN
An asterisk follows results filed as active; + = active, no number; ! = not confirmed by another sample.

SMILES	14-3-3g Raf
CSc1ccccc1Sc1cc(C(=O)NC2CCCC2)c2ccccc2n1	-11
O=C(COc1ccc([N+](=O)[O-])cc1)Nc1cccnc1	31*
CN(C)c1ccc(/C=C2\C(=O)Nc3ccccc32)cc1	38*
CN(C)CCCN1C(=O)C(=O)/C(=C(/O)c2ccc(Br)cc2)C1c1ccccc1 (configuration not stated)	-7
COc1ccc(OC)c(S(=O)(=O)Nc2ccc(C(C)=O)cc2)c1	-2
OC(CCl)Cn1c2ccccc2c2ccccc21 (configuration not stated)	8
COc1cc2ccccc2cc1C(=O)Nc1ccccc1Oc1ccccc1	-5
Cc1cccc(Cn2c(=O)n(Cc3ccccc3)c(=O)c3ccccc32)c1	0
COC(=O)c1sc2nc(-c3ccncc3)cc(C(F)(F)F)c2c1N	-38
Oc1c(-c2ccc(F)cc2)c2nc3ccccc3nc2c2ccccc12	53*
CCOC(=O)c1ccc2c(c1)C1C=CCC1C(C(=O)O)N2 (configuration not stated)	-48
O=C(Nc1ccccc1)c1cc2ccccc2c(C=Nc2ccc(Cl)cc2)c1O	0
COc1cc2c(cc1OC)C1C(C(=O)Nc3cccc([N+](=O)[O-])c3C)c3ccccc3C(=O)N1CC2 (configuration not stated)	-7
CN1C(=O)c2ccccc2C(C(=O)NCCCN2CCc3ccccc3C2)C1c1cn(C)c2ccccc12 (configuration not stated)	-6
Cc1ccccc1NS(=O)(=O)c1ccc2c(c1)C(=O)c1cc(S(=O)(=O)Nc3ccccc3C)ccc1-2	-6
O=C(O)c1cc(-c2ccc(F)cc2)nc2ccccc12	2
CCOC(=O)c1cnc2c(C#N)cnn2c1C	141*
CCCCSc1nnc2c(n1)OC(c1cccc(OCC)c1OC)Nc1ccccc1-2 (configuration not stated)	70*
CN1C(C(=O)c2ccccc2)=C(NC(=O)c2ccccc2)c2ccccc2S1(=O)=O	-5
O=C1C2C3C=CC(C2C(=O)N1c1ccccc1)C1C2C(=O)N(c4ccccc4)C(=O)C2C31 (configuration not stated)	-3
COc1cccc(C(=O)Nc2ccc(C(=O)OCC(=O)c3cccc([N+](=O)[O-])c3)cc2)c1	1
COc1ccccc1CNC(=O)CCC1Nc2c3cc(OC)c(OC)cc3nc(=S)n2C1=O (configuration not stated)	-12
Cc1ccccc1C1CC(=O)C(C(C)C)C(c2ccccc2C)N1 (configuration not stated)	1
CCCSc1nnc2c(n1)OC(c1ccc(Cl)cc1)Nc1ccccc1-2 (configuration not stated)	-20
CC(C)(C)NC(=O)CSc1nsc(SCC(=O)NC(C)(C)C)c1C#N	-1
SMILES	14-3-3g Raf
CC(=O)Oc1ccc(OC(C)=O)c2c1C(=O)c1ccccc1C2=O	69*
Cc1cccc(N2C(=O)C3C(c4cc(Br)ccc4O)NC(CC(C)C)(C(=O)O)C3C2=O)c1 (configuration not stated)	2
O=C(O)CCn1c(=S)[nH]c2c(sc3ccccc32)c1=O	-15
O=[N+]([O-])c1cc(Cc2ccccc2Cl)cc(C=Nc2ccc(N3CCOCC3)cc2)c1O	-81
Cc1ccc(C)c(Nc2c([N+](=O)[O-])ccc3nonc23)c1	-13
Cc1ccc(N)c(C(=O)C(=O)O)c1Br	-4
COc1cccc2c1C(=O)c1c(O)c3c(c(O)c1C2=O)C[C@@](O)(C(=O)CO)C[C@@H]3O[C@H]1C[C@H](N)[C@H](O)[C@H](C)O1	57*
O=C(CCn1c(=S)[nH]c2cc3c(cc2c1=O)OCO3)N1CCN(c2cccc(Cl)c2)CC1	-8
CCN(CC)C(=O)CN(c1ccc(C)cc1)S(=O)(=O)c1ccc(OC)cc1	-1
COc1ccccc1NC(=O)c1cc2ccccc2c(C=Nc2ccc(Cl)cc2)c1O	14
CCOc1ccc(NC(=O)c2cc(-c3cccs3)nc3ccccc23)cc1	-2
COCCNC(=O)c1c[nH]c2ccc(S(=O)(=O)N(C)c3ccc(F)cc3)cc2c1=O	-5
Cc1ccc(N=Cc2cc(Cl)cc([N+](=O)[O-])c2O)cc1Cl	42*
C=CCSc1nnc2c(n1)OC=Nc1ccc(Br)cc1-2	-7
Cc1ccc2sc(-c3ccc(N=Cc4ccc([N+](=O)[O-])cc4)cc3)nc2c1	4
C=CCSc1nnc2c(n1)OC(c1ccc(C(=O)OC)cc1)Nc1ccccc1-2 (configuration not stated)	-51
CC(C)N=c1cc2n(-c3ccc(Cl)cc3)c3ccccc3nc-2cc1Nc1ccc(Cl)cc1	97*
CC(C)Cn1c(C=Cc2ccc(Cl)cc2)nc2ccccc21	-8
CCOC(=O)c1c(NC(=O)c2cccc(Cl)c2)sc2c1CCCCC2	-12
O=C(C1CCC1)N1CCc2cc(S(=O)(=O)N3CCn4c3nc3ccccc34)ccc21	5
CC(=O)Oc1ccccc1N1C(=O)c2ccccc2C1=O	3
Cc1cc([N+](=O)[O-])ccc1-c1ccc(C=Cc2ccc3cccc(O)c3n2)o1	144*
COc1ccccc1C1CC(=O)C2=C(C1)NC(C)=C(C(=O)OC1CCCC1)C2c1ccc(OC(C)=O)cc1 (configuration not stated)	-13
CCOC(=O)C1Nc2ccc(C(=O)O)cc2C2C=CCC12 (configuration not stated)	-82
COC(=O)C1=CN(C(C)C)C=C(C(=O)OC)C1c1ccccc1F	4
SMILES	14-3-3g Raf
O=c1c2cc3c(=O)n(-c4cc(Br)ccc4O)c(=O)c3cc2c(=O)n1-c1cc(Br)ccc1O	-12
Cc1csc(NC(=O)CSc2nsc(SCC(=O)Nc3nc(C)cs3)c2C#N)n1	75*
Cc1ccc2c(c1)C(=O)N(CC(=O)O)C2=O	0
Clc1ccc(-c2nc3ncccn3c2Nc2ccc3c(c2)OCO3)cc1	-7
Cc1cccc(NC(=O)CC2C(=O)Nc3ccccc3N2C(=O)c2cccc([N+](=O)[O-])c2)c1 (configuration not stated)	4
Cn1c(=O)cc2c3c(c(N4CCOCC4)ccc31)C(=O)c1ccccc1-2	33*
COc1ccc(CNc2ccc3c(c2)ncn3-c2ccc(C)cc2)cc1OC	-8
CC1(C)CC(=O)C2=C(C1)Nc1[nH]c(=S)[nH]c(=O)c1C2c1ccc(F)cc1 (configuration not stated)	-6
O=C(c1ccccc1F)N1CCN(c2ccc([N+](=O)[O-])c(NCc3ccc(Cl)cc3)c2)CC1	-7
COC(=O)C1=C(C)N(C)C(C)=C(C(=O)OC)C1c1ccsc1	3
N#CC1(C#N)C(c2ccccc2)C(C(=O)c2ccc(F)cc2)N2c3ccc(Cl)cc3C=CC21 (configuration not stated)	-168
CCOc1ccc(N(CC)C(=O)c2cc3cc4ccc(C)cc4nc3s2)cc1	-17
CCN1C(=O)c2cccc3c(S(=O)(=O)N4CCCc5ccccc54)ccc1c23	33*
CCOc1ccc(N(C)S(=O)(=O)c2ccc3[nH]cc(C(=O)NCc4ccccc4)c(=O)c3c2)cc1	-12
CC1(C)CC(=O)C=C(N2CCN(C3=CC(=O)CC(C)(C)C3)CC2)C1	0
COc1ccc(C=Cc2ccc3cccc(O)c3n2)cc1Br	7
